# Laboratory results taken from PubChem BioAssay (NCATS).
# Records with an inconclusive call do not appear. A call without a number means that no potency is given here. Active and inactive are the calls of the source. The call rests on the fitted dose curve; in most records, active means well fitted curve in the direction sought with a large enough effect; inconclusive means small, poorly fitted or top-dose-only effect, or another doubt; inactive means no such curve, though single readings can be large; an effect the other way counts as inactive or inconclusive.
# Experiments:
# [1] = Counterscreen for APE1 Inhibitors: Fluorescent Dye Displacement Validation Assay (AID 1707); further: potency means the concentration at half of the fitted maximal effect
# Procedure, shortened: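 Counterscreen flags promiscuous DNA binders: compounds displacing ThO from duplex DNA (abasic THF site, 50 nM) reduce 540 nm emission (480 nm excitation). ThO 250 nM final; Tris-HCl pH 7.5 with NaCl, MgCl2 and Tween-20.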
# [2] = target: Endonuclease 4 (Escherichia coli (strain K12)) (UniProt P0A6C1); test: Counterscreen for APE1 Inhibitors: qHTS Validation Assay for Inhibitors of Endonuclease IV (AID 1708)
# Procedure, shortened: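 Enzyme (2 nM) + compound, 15 min RT; add 50 nM TAMRA/BHQ-2 THF-site dsDNA; kinetic read ex525/em598, 3 reads/60 s; activity = read 3 − read 1. Buffer Tris pH 7.5, 50 mM NaCl, 2 mM MgCl2, DTT, Tween-20.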
# [3] = qHTS for differential inhibitors of proliferation of Plasmodium falciparum line 7G8 (AID 1815);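 further: parasite growth measured after three days of incubation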; further: potency means the concentration at half of the fitted maximal effect
# [4] = qHTS for differential inhibitors of proliferation of Plasmodium falciparum line GB4 (AID 1816); conditions: Potency: Plasmodium falciparum GB4 proliferation inhibition;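 further: parasite growth measured after 72 h incubation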; further: potency means the concentration at half of the fitted maximal effect
# [5] = qHTS for differential inhibitors of proliferation of Plasmodium falciparum line 3D7 (AID 1876); further: potency means the concentration at half of the fitted maximal effect
# [6] = qHTS for differential inhibitors of proliferation of Plasmodium falciparum line Dd2 (AID 1882); conditions: Potency: Plasmodium falciparum Dd2 proliferation inhibition; further: series mostly up to about 29 µM; nearly all actives have a fitted effect of over 65% in size
# Procedure, shortened: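 SYBR Green DNA fluorescence (ex 485, em 535 nm) after overnight lysis quantifies parasite growth; compound exposure lasted 72 h at 37 C on infected red cells at 2.5% hematocrit, 0.3% parasitemia (final). Artemisinin 0.29 uM and vehicle wells define normalization.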
# [7] = qHTS for differential inhibitors of proliferation of Plasmodium falciparum line W2 (AID 1883); conditions: Potency: Plasmodium falciparum W2 proliferation inhibition;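 further: parasites grown with compound for 72 h before lysis and staining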; further: potency means the concentration at half of the fitted maximal effect
# [8] = target: DNA repair nuclease/redox regulator APEX1 (Homo sapiens) (UniProt P27695); test: qHTS Validation Assay for Inhibitors of the Human Apurinic/apyrimidinic Endonuclease 1 (APE1) (AID 1705; further: potency means the concentration at half of the fitted maximal effect)
# Chain of DNA repair nuclease/redox regulator APEX1 (Homo sapiens) (P27695 whole entry, looked up): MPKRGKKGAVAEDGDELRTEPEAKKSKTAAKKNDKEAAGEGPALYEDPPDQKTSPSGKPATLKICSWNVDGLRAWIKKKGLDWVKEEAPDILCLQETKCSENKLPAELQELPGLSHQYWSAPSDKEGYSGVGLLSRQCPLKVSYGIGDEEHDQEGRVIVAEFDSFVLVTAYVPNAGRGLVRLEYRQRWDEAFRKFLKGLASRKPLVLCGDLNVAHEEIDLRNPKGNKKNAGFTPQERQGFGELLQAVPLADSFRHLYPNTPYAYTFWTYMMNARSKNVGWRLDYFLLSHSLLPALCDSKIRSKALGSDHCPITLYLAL
# Procedure, shortened: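 qHTS, 1536-well. APE1 + cpd 15 min RT → 50 nM TAMRA/BHQ-2 THF-abasic dsDNA substrate → kinetic fluorescence, 3 reads/60 s; delta(read3−read1) = reaction progress. No-enzyme buffer = negative control.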
# [9] = qHTS for differential inhibitors of proliferation of Plasmodium falciparum line D10 (AID 1877);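 further: parasites grown with compound for 72 h before DNA staining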; further: potency means the concentration at half of the fitted maximal effect
SMILES,Potency [1],Potency [2],Potency [3],Potency [4],Potency [5],Potency [6],Potency [7],Potency [8],Potency [9]
CNC(=O)OCC[N+](C)(C)C,inactive,inactive,inactive,inactive,inactive,inactive,inactive,–,–
COc1ccc2c(c1)C13CCCCC1C(C2)N(C)CC3 (stereo unspecified),inactive,inactive,3.16 µM (active),–,–,–,0.891 µM (active),inactive,inactive
CC(Cc1ccc(OCC(=O)O)cc1)NCC(O)c1cccc(Cl)c1 (stereo unspecified),inactive,inactive,–,inactive,inactive,inactive,inactive,inactive,inactive
CCCn1c(C)c(C(=O)c2ccc3ccccc3c2)c2ccccc21,inactive,–,7.94 µM (active),10 µM (active),10 µM (active),inactive,10 µM (active),inactive,14.1 µM (active)
CCCCCCCCCCCCCC(=O)O[C@@H]1[C@@H](C)[C@@]2(O)[C@@H](C=C(CO)C[C@@]3(O)C(=O)C(C)=C[C@@H]23)C2C(C)(C)[C@@]21OC(C)=O (stereo partly specified),–,–,5.62 µM (active),11.2 µM (active),10 µM (active),–,7.08 µM (active),–,11.2 µM (active)
NC(Cc1cc(O)c(O)cc1O)C(=O)O (stereo unspecified),7.94 µM (active),–,–,inactive,inactive,inactive,inactive,112 nM (active),inactive
